Results published in PubChem BioAssay (EPA / NIEHS).
Activity calls are given as the source filed them. Rule for the calls: active = hit-call score of the fitted dose curve at least 0.9, where 1 is the maximum; inactive = score below 0.9.

Assays:
[1] = ATG_GRE_CIS: Attagene CIS-FACTORIAL HepG2 Assay for human Glucocorticoid Response Elements (GRE) (AID 2282947); conditions: HepG2 GRE cis-reporter, Attagene multiplex mRNA; actives raise or lower the signal
Summary of the method: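 Multiplexed cis-reporter mRNA induction, HepG2, 24 h post-dose. RT-PCR, FAM-labelled, HpaI-digested amplicons by CE. Bidirectional fit vs DMSO.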

[2] = ATG_ISRE_CIS: Attagene CIS-FACTORIAL HepG2 Assay for human Interferon Regulatory Factor 1 (IRF1) binding to an Interferon-Stimulated Response Element (ISRE) (AID 2282948); conditions: HepG2 ISRE cis-reporter (Attagene), mRNA transcription readout; actives raise or lower the signal
Summary of the method: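 Read-out: fluorescent RT-PCR products resolved by capillary electrophoresis, reporting endogenous transcription factor activity via ISRE-driven reporter mRNA in transfected HepG2 cells dosed for 24 h; gain or loss fitted relative to DMSO.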

[3] = ATG_M_32_CIS: Attagene CIS-FACTORIAL HepG2 Assay for M32 Transcription Factor (Internal Marker) (AID 2282949); conditions: HepG2 Attagene cis-factorial M32 reporter, mRNA; actives raise or lower the signal;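 note: background control marker of the multiplexed CIS panel rather than a real target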
Summary of the method: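 Transient MRTU transfection of HepG2; 24 h compound treatment; TriZol RNA, oligo(dT) RT, reporter PCR, 6-FAM primer extension, HpaI cut, CE. Gain/loss of signal vs DMSO.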

[4] = ATG_M_06_CIS: Attagene CIS-FACTORIAL HepG2 Assay for M06 Transcription Factor (Internal Marker) (AID 2282950); conditions: HepG2 Attagene CIS-FACTORIAL M06 internal marker reporter; actives raise or lower the signal
Summary of the method: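 One of many multiplexed endpoints: HepG2 reporter mRNA after 24 h dosing, detected by RT-PCR and capillary electrophoresis fluorescence; gain or loss of signal analysed against DMSO.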

[5] = target: Hepatocyte nuclear factor 6 (Homo sapiens) (UniProt Q9UBC0); experiment: ATG_HNF6_CIS: Attagene CIS-FACTORIAL HepG2 Assay for human Hepatocyte Nuclear Factor 6 (HNF6) (AID 2282952); conditions: HepG2 Attagene cis-factorial HNF6 reporter transcription; actives raise or lower the signal
Summary of the method: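 Endogenous transcription factor activity in human HepG2 liver cells was captured through cis-regulated reporter constructs. After 24 h treatment, reporter mRNA was measured by RT-PCR with capillary electrophoresis, and activity was fitted in both directions relative to DMSO.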

[6] = target: Heat shock factor protein 1 (Homo sapiens) (UniProt Q00613); experiment: ATG_HSE_CIS: Attagene CIS-FACTORIAL HepG2 Assay for human Heat Shock Transcription Factor 1 (HSE) (AID 2282953); conditions: HepG2 HSE cis-reporter, Attagene RNA transcription; actives raise or lower the signal
Summary of the method: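 Using HepG2 with transfected cis-driven reporter constructs, compound effects on endogenous factor activity are scored as reporter mRNA change at 24 h. Detection: RT-PCR, HpaI digestion, capillary electrophoresis; bidirectional fitting to DMSO.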

[7] = ATG_MRE_CIS: Attagene CIS-FACTORIAL HepG2 Assay for human Metal Responsive Element (MRE) (AID 2282954); conditions: HepG2 MRE cis-reporter transcription, Attagene multiplex; actives raise or lower the signal
Summary of the method: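 Multiplexed cis-reporter assay in human HepG2 liver cells, 24 h incubation with test chemical. Reporter transcripts measured by RT-PCR and capillary electrophoresis; values from bidirectional curve fitting versus DMSO.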

[8] = ATG_PBREM_CIS: Attagene CIS-FACTORIAL HepG2 Assay for human Phenobarbital-responsive Enhancer Module (PBREM) (AID 2282955); conditions: HepG2 PBREM cis-reporter, Attagene multiplexed transcription; actives raise or lower the signal
Summary of the method: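 HepG2 cells transiently transfected with multiple cis-regulated reporter transcription units; endogenous factor activity at the PBREM element measured as reporter mRNA 24 h after dosing, via RT-PCR and capillary electrophoresis of fluorescent fragments; bidirectional fitting versus DMSO.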

[9] = target: Paired box protein Pax-6 (Homo sapiens) (UniProt P26367); experiment: ATG_Pax6_CIS: Attagene CIS-FACTORIAL HepG2 Assay for human Paired Box 6 (PAX6) (AID 2282956); conditions: HepG2 CIS-FACTORIAL PAX6 reporter transcription, RNA readout; actives raise or lower the signal
Summary of the method: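 Readout: reporter transcript fluorescence after RT-PCR and capillary electrophoresis. Cells: HepG2, transiently transfected with cis-regulated MRTUs. Exposure 24 h. Gain or loss of signal fitted bidirectionally relative to DMSO.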

[10] = ATG_PXRE_CIS: Attagene CIS-FACTORIAL HepG2 Assay for human Pregnane X Receptor Element (PXRE) (AID 2282957); conditions: HepG2 Attagene CIS-FACTORIAL PXRE reporter, mRNA; actives raise or lower the signal
Summary of the method: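 Endogenous transcription factor activity in HepG2 was gauged through induction of reporter mRNA driven by a cis-regulating promoter element, sampled 24 h post-treatment. Activity was fitted in both directions against DMSO negative control.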

[11] = ATG_RORE_CIS: Attagene CIS-FACTORIAL HepG2 Assay for human RAR-related Orphan Receptor Element (RORE) (AID 2282959); conditions: HepG2 Attagene cis-factorial RORE reporter, mRNA; actives raise or lower the signal
Summary of the method: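 HepG2 cells transiently transfected with multiple cis-element reporter transcription units, exposed to chemical for 24 h. Reporter mRNA quantified by RT-PCR, 6-FAM primer-extension labeling, HpaI digestion and capillary electrophoresis; bidirectional fit versus DMSO baseline.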

[12] = target: Transcription factor Sp1 (Homo sapiens) (UniProt P08047); experiment: ATG_Sp1_CIS: Attagene CIS-FACTORIAL HepG2 Assay for human Specificity Protein 1 (Sp1) (AID 2282961); conditions: HepG2 Sp1 cis-reporter transcription, actives raise or lower the signal
Summary of the method: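 HepG2 cells transiently transfected with multiple reporter transcription units driven by cis-regulatory elements; Sp1-responsive reporter mRNA measured 24 h after dosing by RT-PCR and capillary electrophoresis fluorescence, fitted bidirectionally against DMSO baseline.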

[13] = ATG_SREBP_CIS: Attagene CIS-FACTORIAL HepG2 Assay for human Sterol Regulatory Element Binding (SREBP) (AID 2282962); conditions: HepG2 Attagene cis-factorial SREBP reporter, mRNA; actives raise or lower the signal
Summary of the method: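 Readout: fluorescent reporter-transcript peaks resolved by capillary electrophoresis after RT-PCR. Cells were human HepG2 carrying transfected cis-promoter reporter constructs, dosed for 24 h. Gain or loss of signal was fitted against DMSO controls.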

[14] = target: Signal transducer and activator of transcription 3 (Homo sapiens) (UniProt P40763); experiment: ATG_STAT3_CIS: Attagene CIS-FACTORIAL HepG2 Assay for human Signal Transducer and Activator of Transcription 3 (STAT3) (AID 2282963); conditions: HepG2, Attagene cis-factorial STAT3 reporter transcription; actives raise or lower the signal
Summary of the method: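 Cis-factorial format: endogenous transcription factors in HepG2 drive transfected reporter units. After 24 h treatment, reporter RNA was reverse-transcribed, amplified, FAM-labelled and HpaI-digested before CE analysis; activity scored in both directions against DMSO.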

[15] = ATG_TA_CIS: Attagene CIS-FACTORIAL HepG2 Assay for human TA Basal Promoter (AID 2282964); conditions: HepG2 Attagene CIS-factorial TA basal promoter reporter; actives raise or lower the signal
Summary of the method: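 Transient MRTU transfection of HepG2 preceded 24 h compound exposure. Reporter mRNA levels were then read by RT-PCR with capillary electrophoresis, and this background-control endpoint was fitted bidirectionally to DMSO.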

[16] = ATG_TCF_b_cat_CIS: Attagene CIS-FACTORIAL HepG2 Assay for human T-Cell-Factor with beta-catenin (TCF/b-cat) (AID 2282965); conditions: HepG2 TCF/beta-catenin cis-reporter transcription, actives raise or lower the signal
Summary of the method: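 Measured: reporter mRNA in HepG2 transiently transfected with cis-promoter reporter units, 24 h after chemical addition. Fitting was bidirectional, DMSO as negative control.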

[17] = ATG_TAL_CIS: Attagene CIS-FACTORIAL HepG2 Assay for human TAL Basal Promoter (AID 2282966); conditions: HepG2 Attagene cis-factorial TAL promoter reporter; actives raise or lower the signal;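 note: background control endpoint measuring basal TAL promoter reporter mRNA not a specific factor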
Summary of the method: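 Endogenous transcription-factor activity is sensed in HepG2 cells through transfected cis-promoter reporter constructs. After 24 h dosing, reporter transcripts are quantified by RT-PCR and capillary electrophoresis. Gain or loss of signal is fitted relative to DMSO.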

[18] = ATG_PPRE_CIS: Attagene CIS-FACTORIAL HepG2 Assay for human Peroxisome Proliferator-activated Response Element (PPRE) (AID 2282958); conditions: HepG2 PPRE cis-element reporter, Attagene transcription factor profiling; actives raise or lower the signal
Summary of the method: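 HepG2 cells transiently transfected with multiplexed cis-element reporter units measure endogenous transcription factor activity. After 24 h compound exposure, reporter mRNA is quantified by RT-PCR, 6-FAM labeling, HpaI digestion and capillary electrophoresis; bidirectional fits are made against DMSO baseline.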

[19] = ATG_Sox_CIS: Attagene CIS-FACTORIAL HepG2 Assay for human SRY-box transcription factor (SOX) (AID 2282960); conditions: HepG2 Attagene cis-factorial SOX reporter, mRNA; actives raise or lower the signal
Summary of the method: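 HepG2 cells transiently transfected with cis-element-driven multiple reporter transcription units, dosed 24 h; reporter mRNA measured by RT-PCR, FAM labelling, HpaI digestion and capillary electrophoresis. Bidirectional fit versus DMSO baseline.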

[20] = target: Hypoxia-inducible factor 1-alpha (Homo sapiens) (UniProt Q16665); experiment: ATG_HIF1a_CIS: Attagene CIS-FACTORIAL HepG2 Assay for human Hypoxia Inducible Factor 1 (HIF1A) (AID 2282951); conditions: HepG2 Attagene cis-factorial HIF1a reporter transcription; actives raise or lower the signal
Summary of the method: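 HepG2 cells transiently transfected with multiplexed cis-promoter reporter units; reporter mRNA read 24 h after dosing by RT-PCR, 6-FAM primer-extension labelling, HpaI digestion and capillary electrophoresis. Bidirectional fit versus DMSO baseline.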

Measured: AC50

Chain of Signal transducer and activator of transcription 3 (Homo sapiens) (P40763 whole entry, looked up): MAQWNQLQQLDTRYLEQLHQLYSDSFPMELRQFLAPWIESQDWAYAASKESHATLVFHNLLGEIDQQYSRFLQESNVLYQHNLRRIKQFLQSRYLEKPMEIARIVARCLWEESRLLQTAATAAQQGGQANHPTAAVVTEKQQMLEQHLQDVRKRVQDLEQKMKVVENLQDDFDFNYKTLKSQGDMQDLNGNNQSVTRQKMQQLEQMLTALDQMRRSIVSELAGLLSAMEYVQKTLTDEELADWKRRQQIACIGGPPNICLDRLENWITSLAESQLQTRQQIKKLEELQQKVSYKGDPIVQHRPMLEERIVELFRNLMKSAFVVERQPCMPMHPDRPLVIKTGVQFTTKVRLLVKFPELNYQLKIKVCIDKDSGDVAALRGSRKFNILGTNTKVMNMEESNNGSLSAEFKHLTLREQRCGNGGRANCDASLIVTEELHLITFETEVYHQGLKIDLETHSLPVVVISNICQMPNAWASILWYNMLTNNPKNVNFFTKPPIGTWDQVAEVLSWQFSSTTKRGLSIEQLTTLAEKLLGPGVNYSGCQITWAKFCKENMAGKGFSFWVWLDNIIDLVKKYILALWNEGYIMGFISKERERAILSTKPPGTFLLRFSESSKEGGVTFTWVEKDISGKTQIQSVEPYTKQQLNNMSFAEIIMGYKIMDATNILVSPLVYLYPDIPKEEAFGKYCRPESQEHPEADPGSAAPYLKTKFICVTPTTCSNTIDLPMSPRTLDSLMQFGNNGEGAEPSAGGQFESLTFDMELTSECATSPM
Chain of Paired box protein Pax-6 (Homo sapiens) (P26367 whole entry, looked up): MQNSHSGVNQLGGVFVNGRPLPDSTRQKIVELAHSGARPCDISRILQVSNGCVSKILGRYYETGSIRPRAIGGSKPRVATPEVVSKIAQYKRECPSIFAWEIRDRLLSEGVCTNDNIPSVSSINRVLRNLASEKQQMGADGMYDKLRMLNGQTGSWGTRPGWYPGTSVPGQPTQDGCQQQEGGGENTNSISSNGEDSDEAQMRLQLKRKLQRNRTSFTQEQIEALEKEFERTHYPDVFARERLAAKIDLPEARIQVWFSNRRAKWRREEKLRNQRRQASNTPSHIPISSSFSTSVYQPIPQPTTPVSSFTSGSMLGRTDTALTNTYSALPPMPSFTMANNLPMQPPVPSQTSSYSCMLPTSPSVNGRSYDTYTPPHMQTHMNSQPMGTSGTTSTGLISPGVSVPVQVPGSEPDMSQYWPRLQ
Chain of Hepatocyte nuclear factor 6 (Homo sapiens) (Q9UBC0 whole entry, looked up): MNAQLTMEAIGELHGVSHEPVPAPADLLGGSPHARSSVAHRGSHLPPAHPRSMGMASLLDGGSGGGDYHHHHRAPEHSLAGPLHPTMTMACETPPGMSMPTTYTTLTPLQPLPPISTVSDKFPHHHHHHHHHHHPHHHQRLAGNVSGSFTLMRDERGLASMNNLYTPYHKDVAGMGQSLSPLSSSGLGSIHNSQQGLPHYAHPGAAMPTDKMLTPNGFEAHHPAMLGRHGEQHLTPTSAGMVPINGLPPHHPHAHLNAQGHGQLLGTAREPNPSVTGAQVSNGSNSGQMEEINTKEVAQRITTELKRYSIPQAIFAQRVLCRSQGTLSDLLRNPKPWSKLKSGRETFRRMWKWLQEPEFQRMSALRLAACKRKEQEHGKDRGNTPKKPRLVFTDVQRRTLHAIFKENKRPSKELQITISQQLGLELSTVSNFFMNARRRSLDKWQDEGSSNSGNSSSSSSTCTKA
Chain of Transcription factor Sp1 (Homo sapiens) (P08047 whole entry, looked up): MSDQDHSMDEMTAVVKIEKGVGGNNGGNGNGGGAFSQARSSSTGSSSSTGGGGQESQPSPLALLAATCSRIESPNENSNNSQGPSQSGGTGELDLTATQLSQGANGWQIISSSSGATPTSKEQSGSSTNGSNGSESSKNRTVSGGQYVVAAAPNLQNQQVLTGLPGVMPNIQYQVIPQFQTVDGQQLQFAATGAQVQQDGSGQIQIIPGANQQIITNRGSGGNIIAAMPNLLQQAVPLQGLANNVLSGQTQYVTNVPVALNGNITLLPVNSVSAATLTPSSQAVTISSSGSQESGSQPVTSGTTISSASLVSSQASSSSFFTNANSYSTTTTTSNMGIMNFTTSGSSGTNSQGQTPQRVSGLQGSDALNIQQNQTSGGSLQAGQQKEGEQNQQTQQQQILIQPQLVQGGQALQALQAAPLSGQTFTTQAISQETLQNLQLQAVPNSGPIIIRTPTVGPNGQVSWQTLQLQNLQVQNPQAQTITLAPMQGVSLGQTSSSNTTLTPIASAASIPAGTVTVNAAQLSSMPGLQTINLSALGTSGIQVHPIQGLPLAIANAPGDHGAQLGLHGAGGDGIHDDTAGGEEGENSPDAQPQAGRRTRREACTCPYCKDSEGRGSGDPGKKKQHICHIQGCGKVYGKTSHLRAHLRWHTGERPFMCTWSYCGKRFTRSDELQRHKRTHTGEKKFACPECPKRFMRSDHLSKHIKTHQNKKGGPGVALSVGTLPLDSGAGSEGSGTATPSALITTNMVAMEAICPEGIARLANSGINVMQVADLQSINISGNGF
Chain of Heat shock factor protein 1 (Homo sapiens) (Q00613 whole entry, looked up): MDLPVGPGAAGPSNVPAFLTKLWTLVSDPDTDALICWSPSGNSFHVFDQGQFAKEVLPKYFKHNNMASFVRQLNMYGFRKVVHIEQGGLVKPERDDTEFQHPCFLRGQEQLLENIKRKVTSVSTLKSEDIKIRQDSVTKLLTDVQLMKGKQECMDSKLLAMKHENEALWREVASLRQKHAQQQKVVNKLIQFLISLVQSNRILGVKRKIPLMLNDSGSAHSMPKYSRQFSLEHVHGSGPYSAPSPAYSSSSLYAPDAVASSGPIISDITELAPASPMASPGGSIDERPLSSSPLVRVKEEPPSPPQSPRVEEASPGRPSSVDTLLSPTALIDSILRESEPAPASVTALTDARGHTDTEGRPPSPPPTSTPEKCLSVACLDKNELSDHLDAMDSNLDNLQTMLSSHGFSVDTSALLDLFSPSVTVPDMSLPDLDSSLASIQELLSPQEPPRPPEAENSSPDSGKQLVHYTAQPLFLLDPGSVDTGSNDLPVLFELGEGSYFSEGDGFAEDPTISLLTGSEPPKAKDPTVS
Chain of Hypoxia-inducible factor 1-alpha (Homo sapiens) (Q16665 whole entry, looked up): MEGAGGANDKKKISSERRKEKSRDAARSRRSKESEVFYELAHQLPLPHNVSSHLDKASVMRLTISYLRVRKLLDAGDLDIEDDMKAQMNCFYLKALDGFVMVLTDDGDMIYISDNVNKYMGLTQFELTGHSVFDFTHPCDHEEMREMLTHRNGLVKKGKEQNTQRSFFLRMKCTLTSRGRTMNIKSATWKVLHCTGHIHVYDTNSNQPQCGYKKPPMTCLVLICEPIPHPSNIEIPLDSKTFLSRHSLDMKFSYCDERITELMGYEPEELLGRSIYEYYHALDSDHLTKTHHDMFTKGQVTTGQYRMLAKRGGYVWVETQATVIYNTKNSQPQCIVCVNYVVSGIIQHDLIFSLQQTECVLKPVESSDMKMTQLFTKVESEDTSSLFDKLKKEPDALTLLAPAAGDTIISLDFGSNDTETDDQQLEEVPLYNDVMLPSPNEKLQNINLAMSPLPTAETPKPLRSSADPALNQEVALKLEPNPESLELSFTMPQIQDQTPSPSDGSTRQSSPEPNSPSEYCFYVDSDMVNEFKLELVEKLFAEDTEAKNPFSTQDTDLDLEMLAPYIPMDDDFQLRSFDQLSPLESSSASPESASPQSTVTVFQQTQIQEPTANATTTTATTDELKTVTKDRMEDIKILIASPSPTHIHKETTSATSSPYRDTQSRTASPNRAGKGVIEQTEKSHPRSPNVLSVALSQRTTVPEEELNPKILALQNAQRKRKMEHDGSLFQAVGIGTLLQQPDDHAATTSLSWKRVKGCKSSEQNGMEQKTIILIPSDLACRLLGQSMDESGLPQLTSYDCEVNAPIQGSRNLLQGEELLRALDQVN

CC(C)(O)c1coc(S(=O)(=O)NC(=O)Nc2c3c(cc4c2CCC4)CCC3)c1
active: [10] 26.9 µM
not listed: [18] | [19] | [20]
inactive: all other assays above

CC(=O)OCCC(C)C
not listed: [5] | [20]
inactive: all other assays above

COCCOCCOCCOC
not listed: [8] | [18] | [20]
inactive: all other assays above

CCC(C)(C)C(=O)O[C@H]1C[C@@H](C)C=C2C=C[C@H](C)[C@H](CC[C@@H]3C[C@@H](O)CC(=O)O3)[C@H]21
active: [13] 0.0317 µM
not listed: [10] | [20]
inactive: all other assays above

CCn1nc(Cc2ccccc2)cc1C1CCN(C[C@H]2C[C@H](N(C)[C@@H](C(=O)O)C(C)C)C[C@@H]2c2cccc(F)c2)CC1
active: [2] 100 µM | [13] 26.9 µM | [16] 100 µM
not listed: [20]
inactive: all other assays above

CC(C)CCCCCCCOC(=O)CCCCC(=O)OCCCCCCCC(C)C
active: [10] 100 µM
not listed: [19] | [20]
inactive: all other assays above

CCCCC(CC)COC(=O)c1ccc(C(=O)OCC(CC)CCCC)cc1 (centres undefined)
active: [10] 63 µM
not listed: [1] | [8] | [19]
inactive: all other assays above
